From PubChem BioAssay (NCI) come the findings set out here.

About 83,000 compounds went through this panel and 20% of them were active in at least one assay; those are over-represented in the sample as a whole.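 Single-dose data. Exposure time 48 hours. Values below 10 considered active.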 Active and inactive are the calls of the source.

The assay has as its system HL-60(TB) leukemia. The assay is described as follows: NCI-60 one-dose screen, 48 h (100 = growth as untreated, 0 = no growth, -100 = all killed). Particulars: 10 µM unless noted.
Regarding `CN(C)CCOc1nc2c3cccnc3cc(-c3cccc(Cl)c3)c2c2ncccc12`, the growth was -20.4% (active).

As for `Cc1cc(Nc2ccc(Cl)cc2)nc(NCCCNc2ccnc3cc(Cl)ccc23)n1`, the growth was -76.8% (active).

As to `CN1C(=O)N(C)C2C1NN=c1s/c(=C\c3ccc(Cl)cc3Cl)c(=O)n12` (centres undefined), the growth was -26.9% (active).

As to `COc1cc(OC)c(/C=C/C(=O)c2c(N)cc(OC)cc2OC)c(OC)c1`, the growth is 12.7% (inactive).

On to `CN1CCN(C(=O)/C=C/c2ccc([N+](=O)[O-])o2)CC1`, for which the growth was 66.2% (inactive).

For the molecule `O=C(N/N=C/c1ccc2c(c1)OCO2)c1cnn2c1NC(c1ccccc1)C2` (centres undefined), the growth was 56.3% (inactive).

For the molecule `COc1ccc(NC(=O)[C@@H]2C[C@H]2c2ccccc2)c(C(N)=O)c1`, the growth was 93.9% (inactive).

Take `Cc1nc(Nc2ccc(NC(=S)Nc3ccccc3)cc2)nc2nc(Nc3cccc(Cl)c3)[nH]c(=O)c12`: the growth was 57.1% (inactive).

As to `O=C(Nc1cccc(Br)c1)Oc1ccc(Cl)c2cccnc12`, the growth was 3.1% [100 µM] (active).

Take `O=C(CSc1nnnn1-c1ccccc1)Nc1ccc(Oc2ccccc2)cc1`: the growth was 110% (inactive).

Consider `CCN(CC)c1ccc(/C=C/C2=[N+](C)c3ccccc3C2(C)C)cc1`, for which the growth was 11.3% (inactive).

Regarding `CC(=O)Oc1ccc(N2C(=O)C(Cl)=C(Nc3cccc(C(F)(F)F)c3)C2=O)cc1`, the growth is 96.5% (inactive).

Turning to `C[C@H](C(=O)N(CCc1ccc(Cl)c(Cl)c1)Cc1cncs1)[C@@H]1CC[C@H](C[C@H](C)n2cc(CN3CCC(c4ccc(Cl)cc4)CC3)nn2)O1`, the growth was -71.2% (active).

For the molecule `Cc1ccc(S(=O)(=O)N/N=C2\CC3CCC2C3)cc1` (centres undefined), the growth is 98.5% (inactive).

Turning to `COc1ccc2cc(-c3nn(-c4ccc(C(=O)O)cc4)cc3CO)ccc2c1`, the growth is 50.3% (inactive).

Take `FC(F)(F)c1ccc(-c2cnc(-n3cc(COCCN4CCCCC4)nn3)nc2NC2CCCCCC2)cc1`: the growth is -63.1% (active).

Turning to `FC(F)(F)c1cccc([Si](F)(c2cccc(C(F)(F)F)c2)c2cccc(C(F)(F)F)c2)c1`, the growth was 80.5% (inactive).

Turning to `COc1ccc(Cl)cc1Nc1nc(C(F)(F)F)ccc1C(=O)N/N=C/c1c(Cl)cccc1Cl`, the growth is 48.4% (inactive).

Turning to `COC(=O)/C=C1\S/C(=N\NC(=O)c2cc3ccc2/C=C\c2ccc(cc2)/C=C\3)N(c2ccccc2)C1=O`, the growth was 16.4% (inactive).

On to `Cc1nc(N/N=C/c2cn(-c3ccccc3)nc2-c2cc3ccccc3oc2=O)sc1N=Nc1ccccc1`, for which the growth was 89% (inactive).

`CNc1ncc(-c2ccc(C(F)(F)F)cc2)c(NC2CCCCCC2)n1`: the growth is 57% (inactive).

Turning to `C(=N\Nc1ncc(-c2cc3cc4c(cc3o2)OCO4)s1)/c1ccco1`, the growth was 16.2% (inactive).

`C=C(C[n+]1ccccc1)[C@@H]1CC[C@]2(C(=O)OC)CC[C@]3(C)[C@H](CC[C@@H]4[C@@]5(C)CCC(=O)C(C)(C)[C@@H]5CC[C@]43C)[C@@H]12`: the growth is 58% (inactive).

Take `O=C(CSc1ccc(Cl)cc1)Nc1ccc(-c2nc3ccccc3s2)c(Cl)c1`: the growth was 63.4% (inactive).

As for `O=C(CN1N=C(c2ccc(F)cc2)CCC1=O)Nc1nccs1`, the growth is 95.3% (inactive).

On to `Clc1ccc(Cl)c(N=Cc2ccc3c(c2)OCO3)c1`, for which the growth was 102% (inactive).

For `NC(=O)N1CCOCC1`, the growth is 93.5% (inactive).

For the molecule `Cn1cc(-c2nc(-c3c[nH]c4c(Cl)nccc34)cs2)c2ccccc21`, the growth was 83.3% (inactive).

Turning to `O=C(Cc1ccc(F)c(Cl)c1)Nc1cc(C2(C(F)(F)F)CC2)nn1Cc1ccccc1`, the growth is 100% (inactive).

For `CCCCCCCN(CCCCCCC)C(=N)c1ccnc2ccccc12`, the growth was -64.4% (active).

In the case of `O=[N+]([O-])c1cccc(-c2nc3sccn3c2-c2ccnc(NCCCNS(=O)(=O)c3ccc(Cl)cc3)n2)c1`, the growth was 26.1% (inactive).

`O=C(Nc1ccc(Cl)c(Cl)c1)OCc1ccco1`: the growth is 32.1% (inactive).

Consider `COc1cc(-c2nn(C(=O)NCCN3CCN(C)CC3)cc2-c2ccncc2)ccc1Cl`, for which the growth was 93.2% (inactive).

For the molecule `CC[C@]12C=CCN3CC[C@@]4(c5ccc(OC)cc5N(C)[C@H]4[C@@](O)(C(=O)OC)[C@@H]1OC(=O)CCCN1CCOCC1)[C@@H]32`, the growth was 97.5% (inactive).

Regarding `O=C(O)c1cc(N=Nc2ccc(-c3ccc(N=Nc4c(S(=O)(=O)O)cc5ccc(Nc6ccccc6)cc5c4O)cc3)cc2)ccc1O`, the growth was 98.9% (inactive).

Take `O=c1oc2c(cnc3ccccc32)cc1-c1cccs1`: the growth is 98.2% (inactive).

Regarding `O=C(CCCCCCC(=O)Nc1ccc2c(c1)/C(=C/c1ccc[nH]1)C(=O)N2)NO`, the growth is 16.5% (inactive).

As for `Oc1ccc(CN2CCC(N3CCOCC3)CC2)c2cccnc12`, the growth was 34.4% (inactive).

As to `O=C(c1ccc(C(F)(F)F)c(Cl)c1)N(Cc1ccc(Cl)cc1)c1ccc(-c2cc(C(F)(F)F)[nH]n2)c(O)c1`, the growth was -14.9% (active).
